Screens as filed in PubChem.
Pf Dd2 growth: blocks in vitro growth of P. falciparum Dd2 | Potency, µM (doses to about 28.9 µM), for inactives: at the top dose activity, negative = inhibition, usual class: inhibitors | P. falciparum Dd2 growth, SYBR Green, 72 h | actives 4.3% (n = 120,000); active = well fitted inhibition curve with a large enough effect;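 note: plate controls were DMSO vehicle for no effect and reference drug for full effect; nearly all actives have a fitted effect of over 65% in size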
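Readout: SYBR Green fluorescence, 485 nm excitation, 535 nm emission, after ~16 h lysis at 37C. Before that, Dd2-infected red cells (2.5% hematocrit) grew 72 h with compound, 29 uM top final concentration.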
* hit, by the source's call; i = inactive; [ ] = remark or other dose. The full list was thinned out, with hits kept by preference. Potency is the fitted concentration of half-maximal effect.

SMILES	Pf Dd2 growth
COC(=O)c1ccc(NC(=O)c2c(NCc3cccc(F)c3)sc3c2CCCC3)cc1	13µM*
CC(=O)N1CCCC(C(=O)N2CCC(Cc3noc(C)n3)CC2)C1 (centres undefined)	25%
COCC(=O)N1CCC(O)(c2ccccc2)[C@H](N2CCCC2)C1 (some centres undefined)	17%[5.79 µM]
Cn1cc(CN2C[C@@H]3OCC(=O)N[C@@H]3C2)c2ccccc21	i
Cc1ccc(NC(=O)Cn2c(CCC(=O)O)ccc2-c2cccs2)cc1	7%
O=C(C1CC=CC1)N1CCN(C(=O)N2CC3CC(C2)[C@H]2CCCC(=O)N2C3)CC1 (some centres undefined)	-7%
COCCn1cc(CN2CCc3ccccc3C2)ccc1=O	i
CCCN(CC1CCOC1)C(=O)c1cccc(Cl)c1 (centres undefined)	9%[5.79 µM]
CCN1CCN(C(=O)CC2CCCN(c3cnn(CCOC)c(=O)c3)C2)CC1 (centres undefined)	-23%
CCNC(=O)N1CCCC1c1noc(CCC(=O)NC(C)C)n1 (centres undefined)	36%
O=C1NCC2(CCCN(C(=O)CCc3ccc(=O)[nH]n3)C2)O1 (centres undefined)	-6%
COc1ccccc1CCN1CCCC(CN(C)C(=O)Nc2ccccc2)C1 (centres undefined)	2.2µM*
O=C(NCCc1cnccn1)[C@H]1CNC[C@@H](C(=O)N2CCOCC2)C1	2%
COc1ccc(F)c(CN2CCCC3(CCN(c4cc(C)nc(N)n4)C3)C2)c1 (centres undefined)	4µM*
CCOc1ccc(CN2C(=O)c3ccccc3Sc3ccc(C(=O)N4CCN(C)CC4)cc32)cc1	0.13µM*
O=C(N1CCC(c2n[nH]c(=O)n2-c2ccccc2)CC1)C1(c2ccccc2)CC1	-9%
Cc1cc(C)cc(N2CC(c3nc(-c4cccc(Cl)c4)no3)CC2=O)c1 (centres undefined)	32%
COc1cc(NC(=O)[C@H]2CCC[C@H]2NC(=O)c2cnc(C)cn2)cc(OC)c1OC	-14%
COc1ccc(CN2C(=O)c3oc4ccc(F)cc4c(=O)c3C2c2ccc(O)cc2)cc1 (centres undefined)	-12%
CCC(=O)N1CCc2c(C(=O)NCc3cc(C)ccc3C)cccc21	11µM*
O=C(Nc1cc(Cl)cc(Cl)c1)c1ccc(F)c(S(=O)(=O)N2CCc3ccccc32)c1	8.9µM*
COc1cc(CNc2ccc3[nH]c(=O)[nH]c3c2)cc(Cl)c1OCc1ccc(F)cc1	-26%
CCN1C(=O)C2CC3(CCN(C(=O)c4ccn[nH]4)CC3)CN2C1=O (centres undefined)	18%
O=C(NCCC1CCN(C(=O)Nc2ccc(F)cc2F)CC1)c1ccccc1	-2%
COc1ccccc1CN1CCc2nc(C(=O)Nc3cccc(C(F)(F)F)c3)oc2CC1	-7%
SMILES	Pf Dd2 growth
Cc1ccc(CNC(=O)CC2CCOCC2)cc1	58%
COc1ccccc1-c1[nH]nc2ncc(-c3ccccc3F)nc12	-22%[44.1 µM]
COc1cccc(N2C(=O)NC(=NC3CCCCC3)C23CCN([S+](=O)([O-])c2cccs2)C3)c1 (centres undefined)	-10%
CC(=O)N[C@@H]1Cc2ccccc2[C@H]1NC(=O)CN1C(=O)CNC1=O	7%
CC(C)c1cnc(N2CCC(COc3ccc4c(cnn4CCC(=O)O)c3)CC2)nc1	i
COCCN1C(=O)CC[C@@]2(C(=O)NCc3ccncc3)CCCC[C@H]12	10%
Cc1ccc(S(=O)(=O)c2cn(Cc3ccc(F)cc3)c3cc(N4CCCC4)c(F)cc3c2=O)cc1	-13%
COc1ccc([C@H]2C[C@@H](O)[C@@H](O)[C@@H]2NC(=O)c2ccc(C(F)(F)F)cc2)cc1	-19%[44.1 µM]
COc1ccc(C(=O)N[C@H]2C[C@@H](c3nc(-c4ccccc4)no3)N(C)C2)cc1	i
CN1CC(=O)N(C2CCNCC2)Cc2c1ncnc2N1CCCC(O)C1 (centres undefined)	14%
CCOc1ccc(CN2C(=O)c3ccccc3Sc3ccc(C(=O)NCCc4ccccc4)cc32)cc1	-18%
CN(C)C(=O)CCC(=O)N1CCN(Cc2ccccc2)CC(O)C1 (centres undefined)	11%
COCCC(=O)N1CCC(C2CCN(C(C)=O)CC2)C1 (centres undefined)	12%
COc1ccc(S(=O)(=O)N2CCCC(Cn3c(C)nc4cccnc43)C2)cc1 (centres undefined)	i
Cn1ncc2c(C(=O)NC3CC3)cc(-c3cccc(C(F)(F)F)c3)nc21	-22%
O=C(N1CCOCC1)N1CCN(C2CCNCC2)C(=O)C1	10%
Cc1cnc(C(=O)NC2C[C@H]3CC[C@@H](C2)N3C(=O)c2cnccc2C)cn1 (some centres undefined)	0%
COc1ccc(-c2nnc([C@H]3CCN(C(=O)c4ccc(OC)c(OC)c4)C3)o2)cc1	i
Cc1nn(-c2ccc(C(C)C)cc2)c(C)c1[C@@H]1C=C[C@@H](NCc2cccc(C#N)c2)C1	4.5µM*
O=C(O)C1(O)CCN(c2ncc(F)c(N3CCOCC3)n2)CC1	-22%
O=C1NCN(Cc2ccc(Cl)cc2)C12CCN(Cc1ccncc1)CC2	i
O=C(Cc1ccc(F)cc1)Nc1cccc(-c2nnc3n2CCCC3)c1	7.1µM*
